From ChEMBL document CHEMBL3433997, “St. Jude Leishmania screening dataset” (2016) come the findings set out here.

Common to all, as to assay type: functional
The target of assay [1] is Solute carrier family 2, facilitated glucose transporter member 1 (Homo sapiens) (UniProt P11166). Nature of the assay: ST_JUDE_LEISH: Cytotoxicity at 2uM final concentration against transgenic Leishmania Mexicana promastigotes LmGLUT1 that are glucose transport deficient and complemented with the human glucose transporter GLUT1. Activity is measured by DNA content using SYBR green in vitro.

The target in assay [2] is Hexose transporter 1 (Plasmodium falciparum) (UniProt O97467). Nature of the assay: ST_JUDE_LEISH: Cytotoxicity at 2uM final concentration against transgenic Leishmania Mexicana promastigotes LmPfHT that are glucose transport deficient and complemented with the Plasmodium falciparum hexose transporter. Activity is measured by DNA content using SYBR green in vitro.
The target in assay [3] is Glucose transporter (Leishmania mexicana) (UniProt O61059). Briefly: ST_JUDE_LEISH: Cytotoxicity at 2uM final concentration against transgenic Leishmania Mexicana promastigotes LmGT2 that are glucose transport deficient and complemented with the L. Mexicana glucose transporter 2. Activity is measured by DNA content using SYBR green in vitro.

The structures appear in SMILES notation.

Chain of Solute carrier family 2, facilitated glucose transporter member 1 (Homo sapiens) (P11166 whole entry): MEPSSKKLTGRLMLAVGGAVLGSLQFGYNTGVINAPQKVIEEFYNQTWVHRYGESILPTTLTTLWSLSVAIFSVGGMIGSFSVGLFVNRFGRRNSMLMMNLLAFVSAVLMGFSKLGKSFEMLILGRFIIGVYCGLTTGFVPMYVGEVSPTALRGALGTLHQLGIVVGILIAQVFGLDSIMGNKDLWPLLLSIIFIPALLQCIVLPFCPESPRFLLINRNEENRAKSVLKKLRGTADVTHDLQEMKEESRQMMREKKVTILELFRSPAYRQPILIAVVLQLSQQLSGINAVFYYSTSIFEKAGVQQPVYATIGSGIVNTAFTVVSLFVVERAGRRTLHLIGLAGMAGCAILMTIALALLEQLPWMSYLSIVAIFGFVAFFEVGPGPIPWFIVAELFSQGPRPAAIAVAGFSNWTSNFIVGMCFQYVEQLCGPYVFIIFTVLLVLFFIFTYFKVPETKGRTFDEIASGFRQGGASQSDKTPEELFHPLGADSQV

Turning to `Cc1noc(C)c1-c1cccc(CNCc2ccc(-c3ccc(-c4nc5cc(F)ccc5[nH]4)cc3)cc2)c1`, the inhibition (commonly the change of the read-out against control, counted positive when it falls) in assay [1] was 8.14%; in assay [2] it was 6.89%; in assay [3], 3.46%.

`OCCNc1nc(Nc2ccccc2)nc2ccccc12`: the inhibition in assay [1] came to 8.68%; in assay [2], 7.01%; in assay [3], 2.07%.

Consider `O=c1cc(NCCCNC2CCOc3c(Cl)cc(Cl)cc32)[nH]c2ccccc12` (stereo not drawn), for which the results for the inhibition in assay [1], in assay [2] and in assay [3] were 1.09%, 2.42% and 1.28%, respectively.

Regarding `CCCCN1Cc2c(n(CC(=O)Nc3ccccc3)c3cc(-c4ccccc4)nn3c2=O)C1=O`, the inhibition in assay [1] is 1.25%; in assay [2], 1.92%; in assay [3] it was 1.8%.

With `CN1CCC(C(=O)Nc2cccc(-c3ccc(-c4nc5ccccc5[nH]4)cc3)c2)CC1`, the inhibition is -0.41% in assay [1], 1.25% in assay [2] and 1.04% in assay [3].

With `Cc1ccc2nc(C)cc(N/N=C/c3cccc([N+](=O)[O-])c3)c2c1`, the inhibition came out at 4.41% in assay [1], 4.99% in assay [2] and 1.37% in assay [3].

On to `CCCN1CCN(CCCNC(=O)c2cc3c(-c4ccc(Cl)cc4)nn(C)c3s2)CC1`, for which the inhibition in assay [1] was determined as 18.3%; in assay [2], 17.4%; in assay [3], 10.2%.

Take `N#C/N=C(\NCCCCCCCCN/C(=N\C#N)NCCSCc1csc(N=C(N)N)n1)NCCCSc1csc(N=C(N)N)n1`: the inhibition is -0.03% in assay [1], 0.11% in assay [2] and 0.43% in assay [3].

As for `N#Cc1cccc(C(=O)NC2CCN(CCCCCNC(=O)/C=C/c3ccc(Cl)c(Cl)c3)CC2)c1`, the inhibition is 5.7% in assay [1], 5.26% in assay [2] and 7.61% in assay [3].

`Cc1ccc(-c2nnc(Nc3ccc(OCC(N)=O)cc3)c3ccccc23)cc1S(=O)(=O)NCC1CCCO1` (stereo not drawn): the inhibition was found to be 1.11% in assay [1], 3.81% in assay [2] and 2% in assay [3].

Regarding `COc1cc(-c2nc(C(C)(C)CN)[nH]c2-c2ccncc2)ccc1Br`, the figures for the inhibition in assay [1], in assay [2] and in assay [3] were 7.38%, 11.3% and 4.8%, respectively.

As for `CN(C)CCNC(=O)c1ccc(-c2ccc3c(Nc4ccccc4)c(C(N)=O)cnc3c2)cc1`, the inhibition in assay [1] came to 1.31%; in assay [2], 1.74%; in assay [3], 2.36%.

Turning to `Cn1nc(-c2ccc(CNC3CCc4ccccc43)cc2)c2cnc(NCCN3CCCC3)nc21` (stereo not drawn), the inhibition in assay [1] worked out at 2.93%; in assay [2] it was 3.09%; in assay [3], 0.03%.

As to `CCNc1cc(C(=O)N[C@@H](Cc2ccccc2)[C@H](O)CNC2CCCC2)cc(N2CCCC2=O)c1`, the inhibition came out at 3.87% in assay [1], 3.77% in assay [2] and 3.46% in assay [3].

As for `CN1CCC(Oc2ccc(NC(=O)c3ccc4c(=O)n(Cc5ccccc5)cnc4c3)cc2Cl)CC1`, the inhibition in assay [1] is 32.8%; in assay [2], 57.4%; in assay [3], 8.76%.

As for `COc1cc(NC(=O)c2ccc(-c3ccccc3)cc2)ccc1OCCCN1CCC(c2ccccc2)CC1`, the inhibition in assay [1] came out at 0.2%; in assay [2], 2.26%; in assay [3] it was 2.91%.

Consider `Cc1cc(-c2ccc3c(c2)CCN(CCC2CCC(NC(=O)/C=C/c4ccccc4F)CC2)CC3)on1` (stereo not drawn), for which the inhibition in assay [1] stood at 11%; in assay [2] it was 6.81%; in assay [3], 12.2%.

In the case of `O=C1CCCN1CCCNCc1ccc(-c2cccc(-c3nc4ccccc4[nH]3)c2)cc1`, the inhibition turned out to be 4.17% in assay [1], 3.74% in assay [2] and 4.94% in assay [3].

With `Cc1ccccc1C1CCN(C2CCC(NC(=O)c3cc(-c4ccc(Cl)cc4)cs3)CC2)CC1` (stereo not drawn), the results for the inhibition in assay [1], in assay [2] and in assay [3] were 2.23%, 3.13% and -2.52%, respectively.

`CC(C)c1ncc(-c2ccncc2)c(C2CCC(CNC(=O)c3ccncc3)CC2)n1` (stereo not drawn): the inhibition was 3.67% in assay [1], -0.19% in assay [2] and 1.87% in assay [3].

`Cc1ccc(C2(C)CC(C)(C)N(C(=O)COc3ccc4ccccc4c3)c3ccccc32)cc1` (stereo not drawn): the inhibition in assay [1] was -1.77%; in assay [2], -1.69%; in assay [3] it was 1.03%.

As for `COc1ccc2nccc([C@@H](O)CN3CCC(NCCNc4cccc(F)c4)CC3)c2c1`, the inhibition turned out to be 6.07% in assay [1], 11.1% in assay [2] and 0.95% in assay [3].

As for `COc1ccc(F)cc1-c1ccc(C(=O)N2CCCN(c3ccc(C#N)cn3)CC2)cc1`, the figures for the inhibition in assay [1], in assay [2] and in assay [3] were 0.86%, 0.21% and -5.82%, respectively.

`CC(C)(C)Oc1ccc(NC(=O)c2ccccc2O)cc1`: the values for the inhibition in assay [1], in assay [2] and in assay [3] were 6.73%, 5.36% and 4.28%, respectively.

`Cc1cc2[nH]c(-c3ccc(C(=O)NCCCN4CCN(c5cccc(Cl)c5)CC4)cc3)nc2cc1Cl`: the inhibition in assay [1] was 1.69%; in assay [2], 3.45%; in assay [3] it was -1.01%.

For the compound `CN1CCCc2ccc(NC(=O)c3cc(-c4ccc(Cl)cc4)cs3)cc2C1`, the inhibition turned out to be 1.97% in assay [1], 4.89% in assay [2] and 1.2% in assay [3].

For the compound `Nc1ccnc(N2CCC(CCOc3ccnc4cc(Cl)ccc34)CC2)c1`, the inhibition in assay [1] is 11.9%; in assay [2], 22.8%; in assay [3], 6.6%.

As for `COc1ccc2c(c1)Nc1ccc(Cl)cc1C2N` (stereo not drawn), the inhibition in assay [1] amounted to 3.78%; in assay [2], 1.62%; in assay [3], 0.48%.

Regarding `CN1CCN(CCCN(Cc2ccc(-c3ccc(CNCc4ccc5c(c4)OCO5)cc3)cc2)C(=O)Nc2ccccc2)CC1`, the inhibition turned out to be 11.6% in assay [1], 13.7% in assay [2] and 11% in assay [3].

As for `CC1CN(c2ccc(NC(=O)c3cccs3)cc2)CCN1Cc1cccc(F)c1` (stereo not drawn), the inhibition in assay [1] was -0.49%; in assay [2], -0.85%; in assay [3] it was 3.41%.

As for `CN1CCC(NCc2ccc(S(=O)(=O)Nc3ccc(Oc4cccc(Cl)c4)cc3)cc2)CC1`, the inhibition in assay [1] came out at 1.15%; in assay [2], 1.05%; in assay [3] it was 0.97%.

For the compound `CCSc1nc2sc3c(c2c(=O)n1-c1ccccc1)CCN(C)C3`, the values for the inhibition in assay [1], in assay [2] and in assay [3] were 0.1%, 0.76% and -0.96%, respectively.

On to `O=S(=O)(c1cccc(C(F)(F)F)c1)N1CCC(CO)(Cc2cccc(C(F)(F)F)c2)CC1`, for which the results for the inhibition in assay [1], in assay [2] and in assay [3] were 9.13%, 6.86% and 7.55%, respectively.

Consider `CCS(=O)(=O)c1ccc(-c2cnc3[nH]cc(-c4ccc(N)cc4)c3c2)cc1`, for which the inhibition in assay [1] was 16.2%; in assay [2] it was 21.7%; in assay [3], 16.2%.

For the compound `O=C(Nc1ccc(N2CCCCC2)c(Cl)c1)c1nc[nH]n1`, the inhibition in assay [1] is 2.18%; in assay [2], -0.39%; in assay [3], 1.65%.

As to `O=C(NC1CCN(Cc2ccccc2)CC1)c1cc(-c2ccncc2)c(-c2ccc(Cl)c(O)c2)o1`, the figures for the inhibition in assay [1], in assay [2] and in assay [3] were 2.8%, 1.63% and 0.77%, respectively.
